HPGD block = HPGD (human) dehydrogenase inhibition. P15428. purified HPGD, NADH fluorescence kinetic, PGE2 substrate. Potency, µM, inactives show at the highest dose activity change, negative = inhibition, actives largely listed as inhibitors. 150,000 compounds, 4.3% hits. AID 894; also: potency is read from the fitted curve at half-maximal effect
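20 nM HPGD preincubated 15 min at room temperature with compound in 50 mM Tris-HCl pH 8, 0.01% Tween 20. Started with 1 mM NAD+ and 30 uM prostaglandin E2; NADH fluorescence (360/450 nm) read 5 times over 30-s intervals, last minus first.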
PNC assembly inh = blocks assembly of the perinucleolar compartment | PC3M PTB-GFP, PNC prevalence imaging, 16 h; hits give low values | activity change (PNC), negative = inhibition, % at 10 µM | 140,000 compounds, 3.1% hits | AID 2417;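 active = readout at or below -70, meaning at least 70% loss of cells showing the perinucleolar compartment, a nuclear body marking cancer cells; inconclusive = readout between -30 and a set limit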;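 also: plate controls were DMSO wells for no effect and camptothecin positive control wells for full effect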
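Read-out is percentage of cells bearing a perinucleolar compartment, from automated 20x imaging of fixed, Hoechst-stained PC3M PTB-GFP cells. Cells were seeded 4 h, then exposed 16 h to compound (23 nl of library stock) in duplicate plates.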
IMPase cell inh = membrane-permeable compound that blocks inositol monophosphatase; P97697; CHO-M1 cells, IP1 accumulation, HTRF TR-FRET ratio; inhibition (IP1 accumulation), % at 46.1 µM; 120,000 tested, under 10 active; AID 901; active = well fitted curve in the direction sought with a large enough effect in the signal ratio, not every such curve was filed as active; inconclusive = small, poorly fitted or top-dose-only effect, or a change in a side signal; inactive = no such curve, though single readings can be large or run the other way; the % refers to the signal ratio;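 also: cells stimulated with carbachol in lithium chloride buffer; plate controls were DMSO basal wells for no effect and reference inhibitor wells for full effect; higher means more IMPase inhibition seen as more IP1 and lower FRET ratio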
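In this qHTS, compounds (final up to 46 uM) act on CHO-M1 cells that are then activated through the M1 receptor with carbachol, in pH 7.4 buffer containing 50 mM LiCl, for 30 min. IP1 accumulation is quantified by the IP-One immunoassay.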
KinaseGlo FLuc = Kinase-Glo luciferase inhibition (counter-screen) | Q27757 | Kinase-Glo luciferase, ATP luminescence, 8 min | Potency, µM (highest dose often 38.3 µM), inactives show at the highest dose activity change, negative = inhibition, usual class: inhibitors | 200,000 compounds, 0.28% hits | AID 1379; active = well fitted inhibition curve with a large enough effect; inconclusive = small, poorly fitted or top-dose-only effect; also: potency is read from the fitted curve at half-maximal effect; nearly all actives have a fitted effect of over 60% in size
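Kinase-Glo luciferase light output from ATP and luciferin was measured with 10 uM ATP, within the enzyme's linear range. Buffer: 50 mM imidazole pH 7.2, 50 mM KCl, 7 mM MgCl2, 0.01% Tween 20, 0.05% BSA; luminescence read after 8 min at ambient temperature.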
ALDH1A1 block = blocks purified human ALDH1A1 activity | P00352 | Purified ALDH1A1, NADH fluorescence, propionaldehyde substrate | Potency, µM (doses to about 75.3 µM), for the others: at the highest dose activity, negative = inhibition, hits mostly inhibitors | 220,000 compounds, 7.3% hits | AID 1030;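 also: potency is read from the fitted curve at half-maximal effect; plate controls were no enzyme wells and a reference inhibitor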
Target sequence (P00352 whole entry, looked up): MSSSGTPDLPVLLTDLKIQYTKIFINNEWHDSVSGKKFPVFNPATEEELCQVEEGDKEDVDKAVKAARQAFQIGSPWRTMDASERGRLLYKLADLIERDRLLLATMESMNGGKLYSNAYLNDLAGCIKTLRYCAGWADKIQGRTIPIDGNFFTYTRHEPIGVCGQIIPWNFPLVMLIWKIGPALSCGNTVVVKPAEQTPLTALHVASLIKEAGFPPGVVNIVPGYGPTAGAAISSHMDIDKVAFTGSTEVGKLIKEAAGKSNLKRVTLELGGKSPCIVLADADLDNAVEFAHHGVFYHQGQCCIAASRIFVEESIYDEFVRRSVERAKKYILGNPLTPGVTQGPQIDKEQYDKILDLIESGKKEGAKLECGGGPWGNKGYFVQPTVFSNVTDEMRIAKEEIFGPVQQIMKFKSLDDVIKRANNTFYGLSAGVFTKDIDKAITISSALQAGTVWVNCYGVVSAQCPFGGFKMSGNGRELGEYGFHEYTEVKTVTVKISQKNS
Lamin A splicing = LMNA splicing modulation; HeLa LMNA splicing GFP/RFP minigene ratio, 48 h; AID 1487; Potency, µM (top dose mostly 46.1 µM), without a hit: at the highest dose ratio change, negative = inhibition, actives largely listed as inhibitors; 200,000 compounds, 0.01% hits; active = well fitted inhibition curve with a large enough effect in the signal ratio, with a control signal flat, not every such curve was filed as active; inconclusive = small, poorly fitted or top-dose-only effect, or effect the other way, or a change in a side signal; the % refers to the signal ratio; also: potency is read from the fitted curve at half-maximal effect
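Read-out is the ratio of GFP to DsRed2 object intensity, acquired by 488 nm laser-scanning cytometry on HeLa lamin A-EGFP minigene reporter cells. Compound incubation 48 hrs at 37 °C in Opti-MEM with 2% FBS; DMSO 0.5% final.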
Active calls of the source: *; ! = not active in a repeat; [ ] = another dose, or the depositor's remark. Shown are actives, neighbours in structure and some others; about 10% of the full set was active somewhere. Unless noted, calls follow the shape of the dose curve; as a rule, active = well fitted inhibition curve with a large enough effect (not every such curve was filed as active); inconclusive = small, poorly fitted or top-dose-only effect, or another doubt; inactive = no such curve, though single readings can be large or run the other way. Unless noted, % is scaled to controls: 0 for no effect and ±100 for the full control effect.

Results for CC(C)(C)c1cc(C=C(C#N)C#N)cc(C(C)(C)C)c1O ?
HPGD block: inconclusive; IMPase cell inh: 21.3; KinaseGlo FLuc: -4.0%; ALDH1A1 block: 8.91µM*!; Lamin A splicing: inconclusive

Results for ClCCCl ?
HPGD block: -1.4%; ALDH1A1 block: inconclusive

Results for O=c1[nH]c(=O)n(Cc2ccco2)c(O)c1C=NCCN1CCOCC1 ?
HPGD block: -12.2%; PNC assembly inh: 15.4; IMPase cell inh: -1.8; KinaseGlo FLuc: 0.1%; ALDH1A1 block: -14.1%; Lamin A splicing: 1.9%

Results for O=c1[nH]c(=O)n(CCC2=CCCCC2)c(O)c1C=NCCN1CCNCC1 ?
HPGD block: -4.8%; PNC assembly inh: 1.1; IMPase cell inh: 3.4; KinaseGlo FLuc: -1.5%; ALDH1A1 block: 14.1µM*; Lamin A splicing: 11.8%

What do the screens show for `N#C/C(=C\c1ccc(O)cc1)C(=O)O`?
HPGD block: inconclusive; KinaseGlo FLuc: -4.6%; ALDH1A1 block: inconclusive; Lamin A splicing: -2.5%

Results for CCOC(=O)c1c(C)n(Cc2ccco2)c2ccc(O)cc12 ?
HPGD block: 22.4µM*; PNC assembly inh: 16.5; IMPase cell inh: 34.4; KinaseGlo FLuc: 0.5%; ALDH1A1 block: 3.98µM*; Lamin A splicing: -1.4%

Results for CCN(CC)C(=O)N[C@H]1C=C2c3cccc4[nH]cc(c34)C[C@@H]2N(C)C1 ?
HPGD block: inconclusive; IMPase cell inh: -0.5[20.6 µM]; KinaseGlo FLuc: -4.2%[17.1 µM]; ALDH1A1 block: inconclusive; Lamin A splicing: inconclusive

Results for N#CC(C#N)=Cc1ccc(O)c(O)c1 ?
HPGD block: 31.6µM*; IMPase cell inh: inconclusive; KinaseGlo FLuc: -5.8%; ALDH1A1 block: 11.2µM*; Lamin A splicing: inconclusive

Results for O=C(c1ccc2c(c1)OCO2)N1CCC2(CC1)OCCO2 ?
HPGD block: 25.1µM*; PNC assembly inh: -7.9; IMPase cell inh: -6.4; KinaseGlo FLuc: 3.9%; ALDH1A1 block: 5.1%; Lamin A splicing: 3.8%

Results for CCOC(=O)[C@@H]1[C@@H]2c3ccccc3-c3ccccc3[C@H]2C[C@H]1O ?
HPGD block: -8.4%; KinaseGlo FLuc: -4.4%[7.66 µM]; ALDH1A1 block: 13.7%[13.5 µM]

Results for CN1CCN(c2ccc(C=O)cc2)CC1 ?
HPGD block: -5.3%; PNC assembly inh: inconclusive; IMPase cell inh: inconclusive; KinaseGlo FLuc: -8.0%; ALDH1A1 block: 12.6µM*; Lamin A splicing: 11.5%

What do the screens show for `CN1C(=O)C(=Cc2ccc(N3CCCCCC3)o2)C(=O)N(C)C1=S`?
HPGD block: -14.7%; PNC assembly inh: 4.0; IMPase cell inh: -4.4; KinaseGlo FLuc: -13.1%; ALDH1A1 block: inconclusive; Lamin A splicing: 7.6%

Results for COc1cccc(N=Nc2c(O)[nH]c(=S)[nH]c2=O)c1 ?
ALDH1A1 block: 25.1µM*

Results for N#CC(C#N)=Cc1ccc(-c2ccccc2F)o1 ?
HPGD block: -2.5%; PNC assembly inh: -3.0; KinaseGlo FLuc: -4.4%; ALDH1A1 block: 8.91µM*; Lamin A splicing: -10.2%

Results for Cc1ccsc1C(=O)C1CCCN(Cc2ccccc2O)C1 (stereo not drawn) ?
KinaseGlo FLuc: 1.2%; ALDH1A1 block: -1.8%; Lamin A splicing: inconclusive

Results for C/C=C/C=O ?
HPGD block: -3.9%; ALDH1A1 block: -2.3%

How did CCOC(=O)c1c(-n2c(C)cc(C=C3C(=O)NC(=O)NC3=O)c2C)sc2c1CCCC2 do in these assays?
HPGD block: -16.5%; PNC assembly inh: 36.5; IMPase cell inh: 11.0; KinaseGlo FLuc: -1.2%; ALDH1A1 block: -2.1%; Lamin A splicing: inconclusive

How did N#Cc1ccc(CN2CC[C@@]3(CCCNC3)C2)cc1 do in these assays?
HPGD block: -10.7%; KinaseGlo FLuc: -4.3%; ALDH1A1 block: -8.1%

Results for CC(C)CC(=O)C[C@H](O)C(Cl)(Cl)Cl ?
HPGD block: -11.8%; KinaseGlo FLuc: -2.0%[7.66 µM]; ALDH1A1 block: 8.2%[13.5 µM]

Results for O=c1[nH]c(=O)n(Cc2ccccc2)c(O)c1C=Nc1ccc(CN2CCOCC2)cc1 ?
PNC assembly inh: 27.4; IMPase cell inh: 5.8; ALDH1A1 block: 14.1µM*; Lamin A splicing: 11.6%
